Reference: PubChem BioAssay AID1159580 (chemical genetic matrix, 2015)
Values joined by “and” are separate entries in the source; they are usually repeats but may differ in a detail not shown here. Identical values can stand only once. The campaign covered roughly 5,500 compounds. About 2,000 (36%) were called active. About 18% were inconclusive and are not listed. Cut-off read from the data, not from the text of the source: active = normalized growth mostly below about 0.91 (no sharp cut-off); inconclusive = no clear call, values can overlap the other calls; inactive = mostly above about 0.92. The list shows a part of the results.

Test: chemical genetic growth profiling, strain panel (AID 1159580);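 note: tested at 20 µM; growth read once vehicle control cultures reached saturation at 30 °C; 1 = growth at the plate median or of vehicle wells; lower values mean less growth of the strain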
Settings: S. cerevisiae deletion strains, growth OD

Measured: normalized growth

CC[C@H]1OC(=O)[C@H](C)[C@@H](O[C@H]2C[C@@](C)(OC)[C@@H](O)[C@H](C)O2)[C@H](C)[C@@H](O[C@@H]2O[C@H](C)C[C@H](N(C)C)[C@H]2O)[C@](C)(O)C[C@@H](C)/C(=N/OCOCCOC)[C@H](C)[C@@H](O)[C@]1(C)O
inactive: locus YAL021C, strain ccr4, active compounds read low 1.03 | locus YAL026C, strain drs2, active compounds read low 1.02 | locus YAL030W, strain snc1, active compounds read low 0.998 | locus YBL061C, strain skt5, active compounds read low 1.01 | locus YBR009C, strain hhf1, active compounds read low 0.998 | locus YBR021W, strain FUR4, active compounds read low 1.02 | locus YBR023C, strain chs3, active compounds read low 1.01 | locus YBR171W, strain sec66, active compounds read low 1.03 | locus YBR229C, strain ROT2, active compounds read low 1.01 | locus YBR231C, strain swc5, active compounds read low 1.01 | locus YBR279W, strain paf1, active compounds read low 1 | locus YCL011C, strain gbp2, active compounds read low 1.01 | locus YCL016C, strain dcc1, active compounds read low 1 | locus YCL029C, strain bik1, active compounds read low 0.988 | locus YCL069W, strain vba3, active compounds read low 1.02 | locus YCR088W, strain abp1, active compounds read low 1.01 | locus YDL005C, strain med2, active compounds read low 1.01 | locus YDL035C, strain GPR1, active compounds read low 1.01 | locus YDL040C, strain nat1, active compounds read low 1.01 | locus YDL074C, strain BRE1, active compounds read low 0.975 | locus YDL101C, strain DUN1, active compounds read low 0.991 | locus YDL134C, strain PPH21, active compounds read low 1.01 | locus YDL185W, strain tfp1, active compounds read low 1 | locus YDL192W, strain arf1, active compounds read low 1.01 | locus YDR001C, strain nth1, active compounds read low 1.01 | locus YDR069C, strain doa4, active compounds read low 1.03 | locus YDR101C, strain arx1, active compounds read low 0.994 | locus YDR137W, strain rgp1, active compounds read low 0.969 | locus YDR159W, strain sac3, active compounds read low 0.996 | locus YDR162C, strain NBP2, active compounds read low 1.01 | locus YDR195W, strain ref2 0.994 | locus YDR297W, strain sur2, active compounds read low 1.02 | locus YDR318W, strain mcm21, active compounds read low 0.995 | locus YDR334W, strain swr1, active compounds read low 1.01 | locus YDR335W, strain msn5, active compounds read low 1.01 | locus YDR388W, active compounds read low 0.999 | locus YDR392W, strain spt3, active compounds read low 0.949 | locus YDR502C, strain sam2, active compounds read low 1.01 | locus YEL003W, strain gim4, active compounds read low 1.02 | locus YEL037C, strain rad23, active compounds read low 1.02 | locus YEL061C, strain CIN8 (second series), active compounds read low 1 | locus YEL061C, strain CIN8, active compounds read low 1 | locus YER015W, strain faa2, active compounds read low 1.01 | locus YER016W, strain bim1, active compounds read low 0.995 | locus YER110C, active compounds read low 1 | locus YER111C, strain swi4, active compounds read low 1.01 | locus YER155C, strain BEM2 (second series), active compounds read low 0.897 | locus YER155C, strain BEM2, active compounds read low 1 | locus YER167W, strain BCK2, active compounds read low 1 | locus YFR010W, strain ubp6, active compounds read low 1.02 | locus YGL078C, strain dbp3, active compounds read low 1 | locus YGL086W, strain mad1, active compounds read low 1 | locus YGL167C, strain pmr1, active compounds read low 1 | locus YGL173C, strain kem1, active compounds read low 1.02 | locus YGL227W, strain vid30, active compounds read low 1.03 | locus YGL240W, strain doc1, active compounds read low 1.02 | locus YGL248W, strain PDE1, active compounds read low 0.993 | locus YGL253W, strain hxk2, active compounds read low 1.01 | locus YGR135W, strain pre9, active compounds read low 1.04 | locus YGR229C, strain SMI1, active compounds read low 1.01 | locus YHR013C, strain ard1, active compounds read low 0.983 | locus YHR027C, strain rpn1, active compounds read low 0.999 | locus YHR030C, strain SLT2, active compounds read low 1.01 and 0.997 | locus YHR079C, strain IRE1 (second series), active compounds read low 0.98 | locus YHR079C, strain IRE1, active compounds read low 0.985 | locus YHR094C, strain hxt1, active compounds read low 0.987 | locus YHR129C, strain ARP1, active compounds read low 1.01 | locus YHR142W, strain chs7, active compounds read low 1.02 | locus YHR200W, strain rpn10, active compounds read low 1.01 | locus YIL066C, strain RNR3, active compounds read low 0.983 | locus YIL073C, strain SPO22, active compounds read low 1.07 | locus YIL125W, strain kgd1, active compounds read low 1 | locus YIR030C, strain dcg1, active compounds read low 0.997 | locus YJL092W, strain hpr5, active compounds read low 1.01 | locus YJL095W, strain BCK1 (second series), active compounds read low 1.01 | locus YJL095W, strain BCK1, active compounds read low 0.97 and 0.99 | locus YJL115W, strain asf1, active compounds read low 1.04 | locus YJL129C, strain trk1, active compounds read low 1.02 | locus YJL134W, strain LCB3, active compounds read low 1 | locus YJL154C, strain vps35, active compounds read low 1.01 | locus YJL164C, strain tpk1, active compounds read low 1.01 | locus YJL166W, strain qcr8, active compounds read low 1.01 | locus YJL168C, strain set2, active compounds read low 0.992 | locus YJL187C, strain SWE1 (second series), active compounds read low 0.97 | locus YJL187C, strain SWE1, active compounds read low 1.02 | locus YJR043C, strain POL32, active compounds read low 1.01 | locus YJR066W, strain TOR1, active compounds read low 0.977
